The record followed here is ChEMBL document CHEMBL3988442, “University of Dundee, Small-Polar-MMV Screening Library” (2021).

About 13,000 (27%) of roughly 48,000 compounds showed an effect of 50% or more. The list shows a part of the results.

The test system of the assay is Wolbachia pipientis. As to the kind of experiment: Anti-Wolbachia Cell-Based Screen. It is filed as functional. Further details: scale not given: in the data most compounds retested in dose-response had high values. The settings on record: 5 µM.
On to `COc1cc(C(=O)N(Cc2cnn(C)c2)C(C)C)ccc1OC(C)C`, for which the “Percent Effect” value stood at 121.6%. For the compound `COc1cc(CN2CC[C@@]3(CCCO3)[C@@H](O)C2)ccc1F`, the “Percent Effect” value is on record as -7.237%. For `O[C@]12CC[C@H](CC1)N(Cc1ccc(F)cc1)C2CN1CCOCC1` (stereo partly specified), the “Percent Effect” value is listed as 104%. Regarding `Clc1cccc(N2CCC(NCc3ncc[nH]3)C2)c1` (stereo unspecified), the “Percent Effect” value is -6.784%. Turning to `CC(C)n1ccc(-c2cc(C(=O)NC3CC3)c3ccccn23)n1`, the “Percent Effect” value came to -8.678%.

`CC(C)N1CCC(Cc2cncc(-c3cccc(C(=O)O)c3)n2)CC1`: the “Percent Effect” value is given as 108.9%. As to `O=C1Nc2ccccc2CN(CC2CCCC2)C12CCNC2` (stereo unspecified), the “Percent Effect” value is on record as 101.1%. On to `Cc1ccc(C(=O)N2CCc3c(COCC4CC4)cncc3C2)o1`, for which the “Percent Effect” value was -16.58%. Take `CN(CCc1ccccn1)c1cc(N2CCCCC2)ncn1`: the “Percent Effect” value is -10.66%.

Consider `COCC1CN(C(=O)Nc2cc(Cl)cc(Cl)c2)CCO1` (stereo unspecified), for which the “Percent Effect” value is -11.38%. Regarding `CN(Cc1cc2ccccc2o1)S(C)(=O)=O`, the “Percent Effect” value turned out to be -18.47%. With `CCN(C)CC(=O)N1CCCC(c2nnc(CN3CCOCC3)n2C)C1` (stereo unspecified) the figure was 14.42%; with `CC(C)C(O)CCNC(=O)Nc1cc(F)ccc1-n1cccn1` (stereo unspecified), -1.867%.

With `Cc1nn(C)cc1CN(C)c1nccc(-c2cn(C)nc2C)n1`, the “Percent Effect” value came to -19.87%. Regarding `NC(=O)C1CN(C(=O)Nc2ccccc2OCC(F)(F)F)CCO1` (stereo unspecified), the “Percent Effect” value stood at 120.3%.

Regarding `CC(C(=O)NCCc1ccc2c(c1)OCCO2)n1cncn1` (stereo unspecified), the “Percent Effect” value is recorded as 104.6%. As for `CCCNC(=O)c1cc2c(c3ccccc3n2C)n1C(=O)N(C)C`, the “Percent Effect” value is on record as -57.33%. With `Cc1nnc(NC(=O)NCc2ccc(OC3CCCC3)nc2)s1`, the “Percent Effect” value amounted to 94.72%. The same measure for `Clc1ccc2cccnc2c1CN1CCn2c(nnc2C2CC2)C1`: -29.6%; for `N#Cc1ccnc(SCC2CN=C(N3CCOCC3)S2)c1` (stereo unspecified): 11.27%. As to `O=C(CC1CC1)N1CCN(Cc2ccncc2)c2ncccc2C1.O=C(O)C(F)(F)F.O=C(O)C(F)(F)F`, the “Percent Effect” value is listed as 106.6%. As to `Cc1ccc(NC2CCN(C(=O)Cc3ccc(C#N)cc3)CC2)nn1`, the “Percent Effect” value worked out at -2.358%. Regarding `Cc1cc(C)cc(CN2C[C@@H]3OCCN(CC(=O)N(C)C)[C@@H]3C2)c1.O=C(O)C(F)(F)F`, the “Percent Effect” value is given as 122.5%. For `CN(C)c1cc(CNC(=O)Nc2ccc(S(C)(=O)=O)nc2)ccn1`, the “Percent Effect” value is -6.104%. Consider `CC(C)OCc1ccc(CNc2cncc(-n3cccn3)n2)cc1`, for which the “Percent Effect” value is 123.9%. For the compound `c1cc(CN2CCCC(c3noc(C4CC4)n3)C2)no1` (stereo unspecified), the “Percent Effect” value is reported as 4.824%. In the case of `NC(=O)c1cccc(CC2CCN(C(=O)CCCN3CCOCC3)C2)c1` (stereo unspecified), the “Percent Effect” value is recorded as -2.023%. On to `CN1CCCC1CCn1ccnc1-c1nc(-c2ccccc2)no1` (stereo unspecified), for which the “Percent Effect” value was -1.363%. Consider `CCC1=N[C@@]2(CC[C@@H]3CN(S(=O)(=O)CC(C)C)C[C@@H]32)C(=O)N1CC`, for which the “Percent Effect” value is on record as 2.129%. For the compound `COCC1CN(CC2CCOCC2)Cc2cn(CC3CCCC3)nc21` (stereo unspecified), the “Percent Effect” value was determined as -7.587%. With `Cn1cc(C2CCCN2C(=O)Cc2n[nH]c3ccccc23)cn1` (stereo unspecified) the figure was -7.231%; with `O=C(NCc1ccc(F)cc1)NCC(O)(c1cccs1)C1CC1` (stereo unspecified), 0.4051%.

Take `Cc1nc(CNCc2cccc(OC34CCCN(CC3)C4)c2)n[nH]1` (stereo unspecified): the “Percent Effect” value is recorded as 113.3%. For the compound `CC(O)CN1CCC(CNCc2ccccc2OC(F)(F)F)CC1` (stereo unspecified), the “Percent Effect” value was -2.479%. Regarding `Cn1c(CS(=O)(=O)Cc2cccc(Cl)c2)cc(=O)n(C)c1=O`, the “Percent Effect” value is given as 7.085%. `Cn1ccc2c(-c3cc(N4CCOCC4)ncn3)ccnc21`: the “Percent Effect” value was 96.13%. Consider `CCN(Cc1c(F)cccc1Cl)c1cc(C2CCNCC2)nc(C)n1`, for which the “Percent Effect” value is listed as 117.3%. With `CN(C)CCN(Cc1ccsc1)C(=O)C1=NNC(=O)CC1` the figure was -24.72%; with `Cc1ccccc1N1CCCN(C(=O)CC2CN(C(C)C)CCO2)CC1` (stereo unspecified), 116.5%; with `O=C(CN1CCCc2c(F)cc(Br)cc21)N1CCN(C(=O)C2CC2)CC1`, 3.977%.

On to `CN(C)S(=O)(=O)N1CCC[C@]2(C[C@@H](Oc3ccccn3)CO2)C1.O=C(O)C(F)(F)F`, for which the “Percent Effect” value is -2.011%. As to `CC(C)(C)c1cnc(CN2C(=O)CC3(CCSC3)C2=O)o1` (stereo unspecified), the “Percent Effect” value is -9.013%. Turning to `Cc1nn(C)c2nc(N3CCCCC3c3nccs3)sc12` (stereo unspecified), the “Percent Effect” value came to 111.2%.

With `CNS(=O)(=O)CCCn1nnc(-c2ccc(F)c(C)c2)n1`, the “Percent Effect” value is listed as -16.4%. Turning to `CN1CCN(Cc2ccccc2Oc2nccc3occc23)CC1`, the “Percent Effect” value is on record as 2.64%. For `Cc1cc(C(=O)N2C[C@@H]3COC[C@]3(c3nnc(C)o3)C2)on1`, the “Percent Effect” value is reported as 27.9%.

For the compound `CC(C)S(=O)(=O)NCc1cccnc1Oc1ccc(F)cc1F`, the “Percent Effect” value is reported as -8.317%.

`COc1c(C2CCCN2C(=O)c2cccn2C)c(C)nn1C` (stereo unspecified): the “Percent Effect” value is reported as -5.9%.

As to `CC(C)(C)OC(=O)NC(C)(C)c1noc(CSc2ccccn2)n1`, the “Percent Effect” value is recorded as 18.32%. Regarding `CN(C)C(=O)COC[C@]12COC[C@H]1CN(CCc1ccccc1)C2.O=C(O)C(F)(F)F`, the “Percent Effect” value was 103%.

On to `Cn1ncc(NC(=O)Cn2ccc(-c3cccc(F)c3)n2)n1`, for which the “Percent Effect” value is given as -3.857%.
